One test addresses SFTA2. Briefly: pooled miR-30 sensor sort-seq; sequence = guide strand. The following applies: shRNA.
Turning to ATTTGTCAGAAAAGACTCCTTC, the sensor-assay potency score (higher = more potent) came to 0.636.

As for TCCATGTGAGCTGCCAAGGAGG, the sensor-assay potency score (higher = more potent) was -1.63. The sequence TTCCATGTGAGCTGCCAAGGAG showed a sensor-assay potency score (higher = more potent) of -0.915.

Sequence TTGAGATCTTGCATGGTGGAGG yielded a sensor-assay potency score (higher = more potent) of -0.323. The sequence AATTTGTCAGAAAAGACTCCTT returned a sensor-assay potency score (higher = more potent) of -0.354.

For a further test, the target named is SGK1. Described as above. The following applies: shRNA.
The sequence TACAATTTGTCAGCAGTCTGGA had a sensor-assay potency score (higher = more potent) of 0.173. TACATTTCAGCTGTGTTTCGGC registered a sensor-assay potency score (higher = more potent) of 0.293.

As for TTTGCTGAGAAGGACTTGGTGG, the sensor-assay potency score (higher = more potent) is 0.0605. For the sequence TTGTCGTACATTTCAGCTGTGT, the sensor-assay potency score (higher = more potent) was -0.298. Sequence TTTTAAGTCTCTATAAACGATG gave a sensor-assay potency score (higher = more potent) of -1.25. TTATTAATGAGATCATCCCAGT gave a sensor-assay potency score (higher = more potent) of -0.742. In turn, TTGCTAGAAGAACCTTTCCAAA displayed a sensor-assay potency score (higher = more potent) of -1.79. With TTCTGTAAAACTTTGACTGCAT, the sensor-assay potency score (higher = more potent) worked out at 0.858.

As to TTCTTCAACAGAACATTCCGCT, the sensor-assay potency score (higher = more potent) worked out at 0.565. Sequence TTTGACTGCATAGAACACTTCT displayed a sensor-assay potency score (higher = more potent) of 0.33.

Sequence TTTAGCATGAGGATTGGACGAC yielded a sensor-assay potency score (higher = more potent) of -0.303. As to TAAGTCTCTATAAACGATGTTC, the sensor-assay potency score (higher = more potent) is -0.772.

For another test, the target named is SGTA. Described as above. The following applies: shRNA.
In the case of AAGGTCACTGTCTTCTACCGTC, the sensor-assay potency score (higher = more potent) is 0.33. On to TGAGCTGCTCTATCAACTCTGG, for which the sensor-assay potency score (higher = more potent) is -0.693. As to TATCTTGAGGTTGGACTTGTAT, the sensor-assay potency score (higher = more potent) is -0.792.

TTGAGCTCGATGGCTTTTCCGT came in with a sensor-assay potency score (higher = more potent) of -0.866.

Turning to TTGTATGTCTCGTTGTCGGGGT, the sensor-assay potency score (higher = more potent) was found to be 0.213. Take TATCAACTCTGGGTTCTGCTGC: the sensor-assay potency score (higher = more potent) came out at 0.409. In turn, TAGGCCTTGCTGTAGGCCGGGT came in with a sensor-assay potency score (higher = more potent) of -1.17.

On to TTTTCCACTTTCATCTGCTCGT, for which the sensor-assay potency score (higher = more potent) was -0.241. The same measure, in the same setting: next, TCATCTGCTCGTTTCCTTCGGT: 0.113; TTCCACTTTCATCTGCTCGTTT: 0.488.

As to TTCTGCTGCTGCATCTGCTGGG, the sensor-assay potency score (higher = more potent) was 0.386.

For the sequence TTGGACTTGTATGTCTCGTTGT, the sensor-assay potency score (higher = more potent) was 0.614.

The next test addresses SH3YL1. The test is described as above. The following applies: shRNA.
TAACTGTGATTCTGTCTCCAGC had a sensor-assay potency score (higher = more potent) of -0.946. The same measure, in the same setting: the figure for TTTTCTTGCATTGATTCGTTGT is 0.574. The same measure, in the same setting: next, TTGCATTGATTCGTTGTCCTTC: 0.55. In turn, TTGGAGGTAATTCTTTAGCAGA came in with a sensor-assay potency score (higher = more potent) of -1.34. On the same count and under the same terms, the figure for TTTCATAAAGATCTTCGGCTTG is -0.146. Same read-out and setting: the figure for TTTAGCAGAAGACTTCCTCTGC is 0.193; for ATAACTGTGATTCTGTCTCCAG it is -0.286; for TTGCTTAACTAGTAAATCCTGT it is 0.218. TTAACTAGTAAATCCTGTCAGT yielded a sensor-assay potency score (higher = more potent) of -0.0626. The sequence TTGAGAGCCAGAGTTCAGCTGG displayed a sensor-assay potency score (higher = more potent) of 0.176. With TTGTCCTTCATTTTCATACTTT, the sensor-assay potency score (higher = more potent) was -0.366.

The values are drawn from the OligoGym collection.
Note: reference of the scale not given here.
